Experimental data: paper PMC12864922, “TDP-43 directly inhibits mRNA accumulation in neurites through modulation of mRNA stability”
Changes are numbered by the printed parent chain. In all, about 9,900 sequences were measured (“r (bound/input frequency ratio)”: median about 0.7, highest 2% from about 6.5 on). Only a selection was taken, and the highest values are over-represented in it overall.

B1: ENSMUSG00000032194.180|Kank2|82:88;185:189 (ssRNA)
RNA: GGGAGUUCUACAGUCCGACGAUCGCUUCGAUAUCCGCAUGCUAUGGCCUCAGAGCACUCCCAGAACUAGCUUAAAGUGACAGGCUUUGCUGAAAUCCAAAGGGACAAAAGAGUAGUUUUAUGUUACACACAUUGUUUUUAAUGCCCUGGAGCUCCUGCUGGUGACAGGAGAGACAGACAGGCUGCACCUUUCUCUAACUGGGGUUCCUUUCUGGCCCCAGGAUCUCACACACGUUCGUGGGGGGAUUUUGUUGUUGUUUCUUUGUUUCUUUUCUUCAUAAAGAAGAAAAAGGAAACAACUUCUCUCUUGCGGUCGCACUAGUGUGGAAUUCUCGGGUGUCAAGG
B2: ENSMUSG00000061578.618|Ksr2 (ssRNA)
RNA: GGGAGUUCUACAGUCCGACGAUCGCUUCGAUAUCCGCAUGCUAGUGGCUUGCCUGGCUGGCCUGUGAUAUAGUGGACUGUCUUAGUGAUCGGACUUCAGGGAGCAACCUAUAGGAAAUGCAAAGGCUUAGAGGGGACGGACAGCUCCCUGACCCUGGAUGGCCAGGAAUGGUGCUAGCUAGGGUGUGAGCCAAGCCCUUGAGGCUACUGUGAGUUAUGAGAUGUGUCCAACCCUCAGCCCACAGACUGCAUAUGCCCCAGGACAGCUGUGAAGGUGACCCAAUACAAAAUCGUAAACUAACUUCUCUUGCGGUCGCACUAGUGUGGAAUUCUCGGGUGUCAAGG
B3: ENSMUSG00000061578.593|Ksr2 (ssRNA)
RNA: GGGAGUUCUACAGUCCGACGAUCGCUUCGAUAUCCGCAUGCUAUCUGGGAUAAAAAAAAAAAGUCAAAAGAAAUAAAAUAUGAUUCAGGCAAAUUCAAUGCAACUCAAAAUUUCCACCAAUCCCAUAUUGUCCCUAGCAAUGACAAAAUUAUUUGCAAGACAGACCCUGUGACCUGUAGAGGCAAAAUAUAUGGUGGCUUGCCUGGCUGGCCUGUGAUAUAGUGGACUGUCUUAGUGAUCGGACUUCAGGGAGCAACCUAUAGGAAAUGCAAAGGCUUAGAGGGGACGGACAGCUCCCUGACCCUCUUGCGGUCGCACUAGUGUGGAAUUCUCGGGUGUCAAGG
B4: ENSMUSG00000061578.1182|Ksr2 (ssRNA)
RNA: GGGAGUUCUACAGUCCGACGAUCGCUUCGAUAUCCGCAUGCUAUGUCCUCGGGUGUCUCUGCUGUAUAUAGGCCAGUCACAAGCCCUUCUAAAAGCCUGCUCUUGUCUGCUUUUGUUUCUCCACCAUGCCCCCUGCCACCUCUUCUGACAGUGCUCAGAUUUAUCAGCCACCUGACCCACAGACCCAUAUGGACACACUAGAAAGCCCAUCCUAGGUCUUUCCAUGGUCUCUCACACCCCUGUCCCCGUCCCCUCCACCCCCCGGCAGCAUGCUUCACUCUAUGAAUGAGCCGCUGGGAUAUUCUCUUGCGGUCGCACUAGUGUGGAAUUCUCGGGUGUCAAGG
B5: ENSMUSG00000061578.1469|Ksr2 (ssRNA)
RNA: GGGAGUUCUACAGUCCGACGAUCGCUUCGAUAUCCGCAUGCUAUGGAUGGGUGAAUGGAUGGAUAGGUAUGUGAAUAAAUGGAUGGAUGGAUGGAUUGAUUUGUGAAUGAAUGGAUGAAUGGAUGGGUAGGUGGGUGGAUGCAUAGGCAAGUAGAUGAAUGAAUAUGUGGGUAGAAGGGUGAGUGGGUGGAUGAAUGGAUGGAUAGGUUGGUAGGUUAAUGUAUUCGUGGAUGGGUGAAUGGAUGGAUGGAUAGAUAGAUGGGAAGGUGGAUGGACAGAUGGAUGGAUGGAUAGAUAGAUGGACUCUUGCGGUCGCACUAGUGUGGAAUUCUCGGGUGUCAAGG
B6: ENSMUSG00000061578.1472|Ksr2|6:10 (ssRNA)
RNA: GGGAGUUCUACAGUCCGACGAUCGCUUCGAUAUCCGCAUGCUAGAUAGCAUACUGAAUAAAUGGAUGGAUGGAUGGAUUGAUUUGUGAAUGAAUGGAUGAAUGGAUGGGUAGGUGGGUGGAUGCAUAGGCAAGUAGAUGAAUGAAUAUGUGGGUAGAAGGGUGAGUGGGUGGAUGAAUGGAUGGAUAGGUUGGUAGGUUAAUGUAUUCGUGGAUGGGUGAAUGGAUGGAUGGAUAGAUAGAUGGGAAGGUGGAUGGACAGAUGGAUGGAUGGAUAGAUAGAUGGACAGGUGGUUGGUGGAUAACUCUUGCGGUCGCACUAGUGUGGAAUUCUCGGGUGUCAAGG
B7: ENSMUSG00000061578.1463|Ksr2|60:64 (ssRNA)
RNA: GGGAGUUCUACAGUCCGACGAUCGCUUCGAUAUCCGCAUGCUAUAGGUGGGUAGAUAGGUAUAUGAAUGAAUGGAUGAAUGGAUGGGUGAAUGGAUGGAUAGCAUACUGAAUAAAUGGAUGGAUGGAUGGAUUGAUUUGUGAAUGAAUGGAUGAAUGGAUGGGUAGGUGGGUGGAUGCAUAGGCAAGUAGAUGAAUGAAUAUGUGGGUAGAAGGGUGAGUGGGUGGAUGAAUGGAUGGAUAGGUUGGUAGGUUAAUGUAUUCGUGGAUGGGUGAAUGGAUGGAUGGAUAGAUAGAUGGGAAGGCUCUUGCGGUCGCACUAGUGUGGAAUUCUCGGGUGUCAAGG
B8: ENSMUSG00000061578.1466|Ksr2|42:46 (ssRNA)
RNA: GGGAGUUCUACAGUCCGACGAUCGCUUCGAUAUCCGCAUGCUAUAUGAAUGAAUGGAUGAAUGGAUGGGUGAAUGGAUGGAUAGCAUACUGAAUAAAUGGAUGGAUGGAUGGAUUGAUUUGUGAAUGAAUGGAUGAAUGGAUGGGUAGGUGGGUGGAUGCAUAGGCAAGUAGAUGAAUGAAUAUGUGGGUAGAAGGGUGAGUGGGUGGAUGAAUGGAUGGAUAGGUUGGUAGGUUAAUGUAUUCGUGGAUGGGUGAAUGGAUGGAUGGAUAGAUAGAUGGGAAGGUGGAUGGACAGAUGGAUGCUCUUGCGGUCGCACUAGUGUGGAAUUCUCGGGUGUCAAGG
B9: ENSMUSG00000061578.1467|Ksr2|36:40 (ssRNA)
RNA: GGGAGUUCUACAGUCCGACGAUCGCUUCGAUAUCCGCAUGCUAUGAAUGGAUGAAUGGAUGGGUGAAUGGAUGGAUAGCAUACUGAAUAAAUGGAUGGAUGGAUGGAUUGAUUUGUGAAUGAAUGGAUGAAUGGAUGGGUAGGUGGGUGGAUGCAUAGGCAAGUAGAUGAAUGAAUAUGUGGGUAGAAGGGUGAGUGGGUGGAUGAAUGGAUGGAUAGGUUGGUAGGUUAAUGUAUUCGUGGAUGGGUGAAUGGAUGGAUGGAUAGAUAGAUGGGAAGGUGGAUGGACAGAUGGAUGGAUGGACUCUUGCGGUCGCACUAGUGUGGAAUUCUCGGGUGUCAAGG
B10: ENSMUSG00000061578.1465|Ksr2|48:52 (ssRNA)
RNA: GGGAGUUCUACAGUCCGACGAUCGCUUCGAUAUCCGCAUGCUAUAGGUAUAUGAAUGAAUGGAUGAAUGGAUGGGUGAAUGGAUGGAUAGCAUACUGAAUAAAUGGAUGGAUGGAUGGAUUGAUUUGUGAAUGAAUGGAUGAAUGGAUGGGUAGGUGGGUGGAUGCAUAGGCAAGUAGAUGAAUGAAUAUGUGGGUAGAAGGGUGAGUGGGUGGAUGAAUGGAUGGAUAGGUUGGUAGGUUAAUGUAUUCGUGGAUGGGUGAAUGGAUGGAUGGAUAGAUAGAUGGGAAGGUGGAUGGACAGACUCUUGCGGUCGCACUAGUGUGGAAUUCUCGGGUGUCAAGG
B11: ENSMUSG00000061578.1469|Ksr2|24:28 (ssRNA)
RNA: B5 RNA with G67C, U68A, A69U, U70A, G71C
B12: ENSMUSG00000061578.1468|Ksr2|30:34 (ssRNA)
RNA: GGGAGUUCUACAGUCCGACGAUCGCUUCGAUAUCCGCAUGCUAGAUGAAUGGAUGGGUGAAUGGAUGGAUAGCAUACUGAAUAAAUGGAUGGAUGGAUGGAUUGAUUUGUGAAUGAAUGGAUGAAUGGAUGGGUAGGUGGGUGGAUGCAUAGGCAAGUAGAUGAAUGAAUAUGUGGGUAGAAGGGUGAGUGGGUGGAUGAAUGGAUGGAUAGGUUGGUAGGUUAAUGUAUUCGUGGAUGGGUGAAUGGAUGGAUGGAUAGAUAGAUGGGAAGGUGGAUGGACAGAUGGAUGGAUGGAUAGAUACUCUUGCGGUCGCACUAGUGUGGAAUUCUCGGGUGUCAAGG
B13: ENSMUSG00000029636.74|Wasf3 (ssRNA)
RNA: GGGAGUUCUACAGUCCGACGAUCGCUUCGAUAUCCGCAUGCUACCCACGUCAGCUCUCUGCAAGAUCACUGGCUGUGUGUCUCAGUGAUGUCUUCCAACCAGUGGGUGAUACGUUUUCCUGUUUCUUCCCUUUGCAAAUUGAAUUCCAGGUAGAUAUGGUUGUAGAGGGGAAAGUUUAACAAAUCAGAAUGAAAUGUUUGUCUGUUUGCACACUGGGCCUGGUGGCCUCCAAGGAAAUGUGUACGAUCGUUUGCUUUCUCUAUCUUGGCGCUUGCAACCGAGAGCGGCCAUUUUUAUGAGGGGCUCUUGCGGUCGCACUAGUGUGGAAUUCUCGGGUGUCAAGG

Target: TDP-43 (Homo sapiens, UniProt Q13148 1-414)
Assay: RNA Bind-n-Seq with designed 260-mer pool; 25 mM Tris-HCl, 150 mM KCl, 3 mM MgCl2, BSA (printed 500 mg/mL), 20 units/mL SUPERase IN; pH not stated; 500 nM RNA pool, 1 h, 4 C; TDP-43 5, 50, 500 nM; high values mean tight binding
Conditions: protein: recombinant; tags: SBP (GST cleaved off with PreScission; pGEX-GST-SBP)
Summary of the method: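 The incubation lasted 1 h at 4 °C and used 500 nM of an in vitro-transcribed 260-nt 3′ UTR oligo pool with recombinant SBP-tagged TDP-43 at 5, 50 or 500 nM immobilized on streptavidin beads. It took place in 25 mM Tris-HCl, 150 mM KCl, 3 mM MgCl2, BSA and SUPERase IN. Bound RNA was washed, eluted with biotin, converted to cDNA, PCR-amplified and sequenced to give R, each oligo's normalized abundance in the bound sample divided by that in input. Two independent protein batches provided the duplicates.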

Chain of TDP-43 (Q13148 whole entry): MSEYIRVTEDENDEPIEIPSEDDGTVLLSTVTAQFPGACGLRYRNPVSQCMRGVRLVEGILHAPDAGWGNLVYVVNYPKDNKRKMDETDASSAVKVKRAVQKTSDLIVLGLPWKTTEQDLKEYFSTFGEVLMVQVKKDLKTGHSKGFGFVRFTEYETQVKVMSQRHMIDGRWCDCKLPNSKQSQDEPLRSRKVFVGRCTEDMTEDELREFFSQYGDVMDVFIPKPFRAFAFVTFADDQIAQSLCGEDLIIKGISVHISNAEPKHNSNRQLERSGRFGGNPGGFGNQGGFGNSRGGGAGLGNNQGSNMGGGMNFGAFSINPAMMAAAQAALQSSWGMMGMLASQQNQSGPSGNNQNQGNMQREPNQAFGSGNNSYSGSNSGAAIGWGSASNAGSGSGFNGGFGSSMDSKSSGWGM

Row | Binder | binding signal
1 | B1 | 0.125 R (bound/input frequency ratio)
2 | B2 | 0.616 R (bound/input frequency ratio)
3 | B3 | 0.762 R (bound/input frequency ratio)
4 | B4 | 0.904 R (bound/input frequency ratio)
5 | B5 | 5.88 R (bound/input frequency ratio)
6 | B6 | 5.45 R (bound/input frequency ratio)
7 | B7 | 4.6 R (bound/input frequency ratio)
8 | B8 | 6.95 R (bound/input frequency ratio)
9 | B9 | 6.51 R (bound/input frequency ratio)
10 | B10 | 5.93 R (bound/input frequency ratio)
11 | B11 | 12.1 R (bound/input frequency ratio)
12 | B12 | 8.93 R (bound/input frequency ratio)
13 | B13 | 2.22 R (bound/input frequency ratio)
